Only some compounds are listed: those with a hit (about 10% of all), similar ones and a draw of the others.
GLS inh = inhibitors of human glutaminase (GLS); O94925; GLS enzymatic activity, qHTS titration; Potency, µM (doses to about 45.5 µM), actives largely listed as inhibitors; 410,000 tested, 0.21% active; AID 624170
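Enzyme dispensed in phosphate buffer (45 mM, pH 8.2, 0.02% Tween-20), compounds pinned in, then 1 mM L-glutamine solution and the glutamate oxidase–HRP–Amplex Red mix added; fluorescence read immediately and again after 30 min at room temperature.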
G9a block = inhibitors of human histone lysine methyltransferase G9a; 350,000 tested, 8.8% active; Potency, µM (series often up to 102 µM), hits mostly inhibitors; G9a H3K9 monomethylation, AlphaScreen, 2 h; AID 504332; Q96KQ7; also: nearly all actives have a fitted effect of over 75% in size
Target sequence (Q96KQ7 913-1193 limits assumed): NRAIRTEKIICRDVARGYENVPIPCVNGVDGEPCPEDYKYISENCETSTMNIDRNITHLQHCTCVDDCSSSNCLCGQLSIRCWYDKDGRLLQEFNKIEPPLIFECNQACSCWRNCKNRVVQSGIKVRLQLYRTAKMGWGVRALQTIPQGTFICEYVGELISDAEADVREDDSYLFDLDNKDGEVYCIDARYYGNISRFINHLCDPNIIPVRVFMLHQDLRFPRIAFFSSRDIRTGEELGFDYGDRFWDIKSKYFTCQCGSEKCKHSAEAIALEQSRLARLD
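Signal arises when biotinylated H3K9 peptide, once monomethylated, bridges streptavidin donor and antibody-captured acceptor beads. Enzyme at 20 nM was preincubated 15 min with test compounds; peptide 500 nM and SAM 20 uM then reacted for 2 h.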
JMJD2A Tudor inh = JMJD2A Tudor domain (human) inhibition. O75164. AlphaScreen JMJD2A-Tudor / H3K4me3 peptide binding. Potency, µM (highest dose often 114 µM), actives largely listed as inhibitors. 390,000 tested, 4.4% active; also: nearly all actives have a fitted effect of over 50% in size
HP1b chromo inh = blocks HP1-beta chromodomain binding to methylated histone tails; P83916; AlphaScreen HP1-beta / biotin-H3K9me3 peptide binding; Potency, µM (titrated, usually from 114 µM), usual class: inhibitors; 390,000 tested, 0.56% active; AID 540317; also: nearly all actives have a fitted effect of over 70% in size
Target sequence (P83916 whole entry, looked up): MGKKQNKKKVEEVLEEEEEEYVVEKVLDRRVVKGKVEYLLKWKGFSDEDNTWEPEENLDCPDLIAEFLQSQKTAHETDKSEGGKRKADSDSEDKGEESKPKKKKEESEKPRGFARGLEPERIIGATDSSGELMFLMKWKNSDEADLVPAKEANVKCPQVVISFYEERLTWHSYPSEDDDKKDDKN
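AlphaScreen: HP1-beta (50 nM) preformed 30 min with biotin-H3(1-18)K9me3 peptide (50 nM) in PBS pH 7.4, 0.01% Tween-20. Compound added for 30 min at RT, then streptavidin donor/nickel chelate acceptor beads (10 ug/mL) for 30 min.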
BAZ2B inh = inhibitors of human BAZ2B bromodomain; Q9UIF8; AlphaScreen BAZ2B-H3K14Ac peptide displacement; Potency, µM (titrated, usually from 114 µM), usual class: inhibitors; 360,000 tested, 4.4% active; AID 504333; also: nearly all actives have a fitted effect of over 60% in size
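AlphaScreen luminescence quantifies BAZ2B engagement of H3K14Ac peptide; the protein and biotinylated peptide are both at 50 nM final, buffer PBS pH 7.4 with 0.01% Tween-20, all steps at room temperature.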
Each line names hits and unclear results; the compound was inactive in the other large screens; ! = repeats disagree. Calls follow the shape of the dose curve; as a rule, active = well fitted curve in the direction sought with a large enough effect; inconclusive = small, poorly fitted or top-dose-only effect, or another doubt; inactive = no such curve, though single readings can be large; an effect the other way counts as inactive or inconclusive.

COc1ccc2nc(NC(=O)CSc3nnc(C)s3)sc2c1	none
Cc1cccc(OCCN2CCOCC2)c1C	G9a block inconclusive
CCOc1ccc(N2C(=O)CC(N3CCC(O)(c4ccc(Br)cc4)CC3)C2=O)cc1 (stereo not given)	G9a block 44.7µM
Cc1ccc(S(=O)(=O)N2CCN(C(=O)c3ccc(-n4cncn4)c([N+](=O)[O-])c3)CC2)c(C)c1	none (no result: G9a block, JMJD2A Tudor inh, HP1b chromo inh, BAZ2B inh)
CC(CC(=O)O)Nc1ccccc1O (stereo not given)	G9a block 2µM, JMJD2A Tudor inh 0.1µM, BAZ2B inh 44.7µM
CCOc1ccccc1NC(=O)CSc1nc(N)c(C#N)cc1C#N	G9a block inconclusive
CC(=O)c1sc(NCc2ccc(C)cc2)nc1C	G9a block 56.2µM
COc1ccc(C(=O)NCC(c2ccc(N(C)C)cc2)N2CCc3ccccc32)cc1OC (stereo not given)	G9a block 25µM, JMJD2A Tudor inh 20µM, HP1b chromo inh inconclusive, BAZ2B inh 20µM
N#Cc1cc2c([nH]c1=S)CCCC2	GLS inh inconclusive, G9a block 1.41µM, JMJD2A Tudor inh 3.55µM, BAZ2B inh 31.6µM
Cc1ccc(S(=O)(=O)Cc2nc(-c3ccc(C(=O)NCc4ccccc4F)cc3)oc2C)cc1	BAZ2B inh inconclusive (no result: GLS inh)
COc1cc(C(=O)NN=Cc2ccc(N(C)C)cc2)cc(OC)c1OC	none (no result: G9a block, JMJD2A Tudor inh, HP1b chromo inh, BAZ2B inh)
Cc1ccc(Cc2nc3ccccc3[nH]2)cc1	none
Cc1cccc2sc(N(CCCN(C)C)C(=O)CCc3ccccc3)nc12	G9a block inconclusive, JMJD2A Tudor inh inconclusive
CCOC(=O)C1=C(C)Nc2nc(=S)[nH]n2C1c1ccc(Cl)cc1 (stereo not given)	G9a block 1.3µM, JMJD2A Tudor inh 16µM, HP1b chromo inh inconclusive
Cc1n[nH]c(=S)n1/N=C/c1ccccc1OCc1ccc(Cl)cc1	G9a block inconclusive, JMJD2A Tudor inh 50µM
O=C(CSc1n[nH]c(=O)n1Cc1ccccc1)Nc1ccc(F)c(F)c1F	G9a block 39.8µM, BAZ2B inh inconclusive
Cc1ccc(C)c(NC(=O)CCCN2C(=O)C(c3ccccc3)Oc3cccnc32)c1 (stereo not given)	none
NC(=NCCc1c[nH]c2ccccc12)NC(=O)c1ccc(F)cc1	G9a block inconclusive, JMJD2A Tudor inh inconclusive, HP1b chromo inh inconclusive, BAZ2B inh inconclusive
CCCC(=O)Nc1nc(-c2ccc(Cl)s2)cs1	none
CC(C)N1CCc2c(sc(NC(=O)c3ccc4ccccc4c3)c2C(N)=O)C1	none
CN(CC(=O)Nc1ccc(Cl)c(C(F)(F)F)c1)C(=O)c1ccc2c(c1)OCCO2	none
O=C(O)CCN1C(=O)/C(=C/c2ccc(-c3nc4ccccc4s3)o2)SC1=S	GLS inh inconclusive, G9a block inconclusive, JMJD2A Tudor inh 6.3µM, HP1b chromo inh inconclusive, BAZ2B inh 3.5µM
CC(=O)N1CC(C)Oc2ccc(S(=O)(=O)NC(CC(=O)O)c3ccccc3C)cc21 (stereo not given)	G9a block 50µM
CCN(CC)c1ccc(S(=O)(=O)N2CCOCC2)cc1NC(=O)CNCc1cccc(Cl)c1	JMJD2A Tudor inh 50µM, HP1b chromo inh inconclusive (no result: G9a block, BAZ2B inh)
CCOC(=O)C1CCN(Cc2ccc(OCc3ccccc3)cc2)CC1	G9a block 28µM, JMJD2A Tudor inh 28µM, HP1b chromo inh inconclusive
O=C(NCCc1ccccc1)c1ccc2c(c1)N(Cc1ccccc1)C(=O)c1ccccc1S2=O (stereo not given)	BAZ2B inh inconclusive
CC1=CC(C)(C(Cl)(Cl)Cl)C(C)=CC1=NO (stereo not given)	none (no result: G9a block, JMJD2A Tudor inh, HP1b chromo inh, BAZ2B inh)
COCCNC(=S)N(C)[C@H]1C[C@H]2c3cc(-c4ccccc4)ccc3CCN2C(=O)[C@H]1[C@H](C)O	none (no result: G9a block, JMJD2A Tudor inh, HP1b chromo inh, BAZ2B inh)
COCCn1c(Cc2ccccc2)nnc1SCC(=O)Nc1oc(C)c2c(C)n[nH]c(=O)c12	G9a block 14µM
CSC1=C(C#N)C2(CCCC2)C(C#N)=C(N)N1	G9a block inconclusive (no result: GLS inh, JMJD2A Tudor inh, HP1b chromo inh)
CCCn1c2ccc(C)cc2c2n[nH]c(=S)nc21	G9a block inconclusive
COc1ccc(CN2CCN(Cc3c[nH]c4ccccc34)CC2)cc1	G9a block inconclusive, JMJD2A Tudor inh 0.79µM, HP1b chromo inh 35µM, BAZ2B inh 20µM
COc1cccc(/C=C/C(=C2/C(=O)N(c3ccccc3)N=C2C)c2ccc(C)cc2)c1OC	G9a block 1.1µM, JMJD2A Tudor inh inconclusive, HP1b chromo inh inconclusive, BAZ2B inh inconclusive
CCN(CC)CCC/C(=N\O)C(O)(c1ccccc1)c1ccccc1	G9a block inconclusive
NNC(=O)CNC(=O)Nc1n[nH]c(=S)s1	none (no result: G9a block, JMJD2A Tudor inh, HP1b chromo inh, BAZ2B inh)
COc1cccc(-c2nc(NC3CCCC3)c3ccccc3n2)c1O	G9a block inconclusive, JMJD2A Tudor inh inconclusive, BAZ2B inh 35µM
CCOC(=O)Nc1ccc2c(CN3CCC(C(=O)OC)CC3)cc(=O)oc2c1	none
CCOc1ccc(-n2c(C)c(C(=O)OC)c3cc(O)ccc32)cc1	BAZ2B inh inconclusive (no result: G9a block)
Cc1nc(-c2cccc(NC(=O)c3ccc(Cl)c(S(=O)(=O)N4CCCC4)c3)c2)cs1	none (no result: G9a block, JMJD2A Tudor inh, HP1b chromo inh, BAZ2B inh)
O=C(Nc1cccc(C(=O)OCc2cc(=O)n3c4c(sc3n2)CCCC4)c1)c1cccc(F)c1	none
Cc1ccc(N=Cc2cccc(O)c2O)c(C)c1	G9a block inconclusive, JMJD2A Tudor inh 35µM, HP1b chromo inh 16µM (no result: GLS inh)
Nc1cc(N)c(OCC(F)(F)F)cc1OCC(F)(F)F	G9a block 50.1µM, JMJD2A Tudor inh inconclusive, HP1b chromo inh inconclusive, BAZ2B inh inconclusive
CC1Cc2ccccc2N1Cc1cccc([N+](=O)[O-])c1 (stereo not given)	G9a block 14µM, JMJD2A Tudor inh 35µM, HP1b chromo inh 32µM, BAZ2B inh 13µM
Cc1nc2ccc(NC(=O)c3cc([N+](=O)[O-])cc([N+](=O)[O-])c3Cl)cc2s1	G9a block 6.31µM, JMJD2A Tudor inh 56.2µM, HP1b chromo inh inconclusive, BAZ2B inh inconclusive
COc1cccc(CNC(=O)CCNS(=O)(=O)c2ccc3c(c2)CCCC(=O)N3)c1	none
CN(C)c1cccc(/C=C(\C#N)c2ccccc2)c1	G9a block 45µM
O=C(O)c1ccc2nc(C(F)(F)F)[nH]c2c1	none (no result: GLS inh)
CCN1C=C(Cc2cccs2)C2=C(C1)C(c1cccs1)C(C#N)=C(N)O2 (stereo not given)	G9a block inconclusive, JMJD2A Tudor inh inconclusive, BAZ2B inh 35.5µM
Cc1ccc(Sc2ncccc2[N+](=O)[O-])cc1	G9a block inconclusive, JMJD2A Tudor inh 45µM, HP1b chromo inh inconclusive, BAZ2B inh inconclusive
CCOc1cc(-c2ccc3c(c2)OCO3)cc(=[O+]CC)c2c(C)oc(C)c12	JMJD2A Tudor inh 56µM, HP1b chromo inh inconclusive (no result: GLS inh, G9a block, BAZ2B inh)
O=C(CSc1cn[nH]n1)Nc1ccccc1C(=O)O	G9a block 7.9µM, JMJD2A Tudor inh 79µM

Screens (PubChem BioAssay)
